In the supplement of paper PMC6555819:

Legend:
Test in all cases: PBM binding z-score (relative to random genomic background probes); higher = stronger binding; sequences stand for … in GC…GCGATTGACAGCGTAGAATGAAGG
[1] = system: FXR:RXRa (NR concentration 270 nM, RXRa partner concentration 90 nM)
Summary of the method: (§1)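 Ligand-free nuclear receptor dimers were bound for 1 h to custom Agilent 4×180K protein-binding microarrays. Detection used antibodies against each partner (one per run). Binding z-scores rest on regression-normalized fluorescence, with random background probes as the reference.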

[2] = system: LXRa:RXRa (NR concentration 270 nM, RXRa partner concentration 90 nM)
Summary of the method: as §1

[3] = system: LXRa homodimer (NR concentration 270 nM)
Summary of the method: as §1

[4] = system: LXRb:RXRa (NR concentration 270 nM, RXRa partner concentration 90 nM)
Summary of the method: as §1

[5] = system: LXRb homodimer (NR concentration 270 nM)
Summary of the method: as §1

[6] = system: PPARa:RXRa (NR concentration 270 nM, RXRa partner concentration 90 nM)
Summary of the method: as §1

[7] = system: PPARg:RXRa (NR concentration 180 nM, RXRa partner concentration 90 nM)
Summary of the method: as §1

[8] = system: PPARg:RXRa 270nM:90nM, anti-RXR (NR concentration 270 nM, RXRa partner concentration 90 nM)
Summary of the method: as §1

[9] = system: PPARg:RXRa 30nM:10nM, anti-RXR (NR concentration 30 nM, RXRa partner concentration 10 nM)
Summary of the method: as §1

[10] = system: PPARg:RXRa 90nM:30nM, anti-RXR (NR concentration 90 nM, RXRa partner concentration 30 nM)
Summary of the method: as §1

[11] = system: PPARg:RXRa DBDmut IVT, anti-RXR (DBD mutation: RXRa K156A/R161A, NR concentration 270 nM, RXRa partner concentration 90 nM)
Summary of the method: as §1

[12] = system: PPARg:RXRa IVT, anti-PPARg (NR concentration 270 nM, RXRa partner concentration 90 nM)
Summary of the method: as §1

[13] = system: PPARg DBDmut:RXRa IVT, anti-PPARg (DBD mutation: PPARg1 K132A/R137A, NR concentration 270 nM, RXRa partner concentration 90 nM)
Summary of the method: as §1

[14] = system: PPARg DBDmut IVT, anti-PPARg (DBD mutation: PPARg1 K132A/R137A, NR concentration 270 nM)
Summary of the method: as §1

[15] = system: PPARg homodimer (NR concentration 180 nM)
Summary of the method: as §1

[16] = system: PXR:RXRa (NR concentration 270 nM, RXRa partner concentration 90 nM)
Summary of the method: as §1

[17] = system: PXR homodimer (NR concentration 270 nM)
Summary of the method: as §1

[18] = system: RARa:RXR (NR concentration 270 nM, RXRa partner concentration 90 nM)
Summary of the method: as §1

[19] = system: RARa homodimer (NR concentration 270 nM)
Summary of the method: as §1

[20] = system: RARb:RXRa (NR concentration 270 nM, RXRa partner concentration 90 nM)
Summary of the method: as §1

Row | Sequence | PBM binding z-score [1] | PBM binding z-score [2] | PBM binding z-score [3] | PBM binding z-score [4] | PBM binding z-score [5] | PBM binding z-score [6] | PBM binding z-score [7] | PBM binding z-score [8] | PBM binding z-score [9] | PBM binding z-score [10] | PBM binding z-score [11] | PBM binding z-score [12] | PBM binding z-score [13] | PBM binding z-score [14] | PBM binding z-score [15] | PBM binding z-score [16] | PBM binding z-score [17] | PBM binding z-score [18] | PBM binding z-score [19] | PBM binding z-score [20]
1 | CGTCCAAGGTCAGTAGGTCAGTGAAAGCGACGTG | 4.68 | 3.18 | 0.336 | 2.78 | 0.0496 | 5.1 | 6.2 | 6 | 2.74 | 4.9 | 5.03 | 6.09 | 0.33 | 0.924 | 4.32 | 3.23 | 0.64 | 4.46 | 1.39 | 5
2 | CCTACTGGGCCACGATAGGTCATTGATTCAGTGA | 0.91 | 3.95 | 1.66 | 1.74 | -0.503 | 2.79 | 2.44 | 3.11 | 0.577 | 1.86 | 5.57 | 5.44 | 0.89 | -0.512 | 1.33 | 1.49 | 0.172 | 2.14 | 0.152 | 2.06
3 | TCTTGTAGATCAATAAAGGTTAAGAAAGTGCGCT | 1.03 | 4.33 | 0.774 | 2.36 | 0.274 | 2.32 | 0.49 | 2.26 | 2.99 | 2.82 | 2.1 | 1.29 | 0.661 | 1.24 | 1.33 | 3.04 | 0.584 | 2.3 | 1.6 | 1.53
4 | CGAACTAGGTCATTGACAGGGCAGTGAATAGTAA | 4.4 | 3.17 | 0.428 | 1.99 | -0.104 | 4.74 | 7.4 | 6.18 | 3.75 | 5.96 | 8.27 | 7.87 | 2.56 | 1.37 | 2.24 | 1.69 | 0.134 | 2.69 | 0.301 | 3.72
5 | CCTAATGGGCCATCAGGTCATTGATATCAACGTT | 1.58 | 1.34 | 1.1 | 1.48 | 0.197 | 2.33 | 1.5 | 2.54 | 0.609 | 1.98 | 3.13 | 3.41 | -0.226 | 0.112 | 1.81 | 1.84 | 0.78 | 2.18 | 0.44 | 2.15
6 | TCATATAGGTAGAAGGTGAAAGTCGGTGTGGTAA | 1.26 | 1.21 | 0.0834 | 1.16 | -0.0966 | 3.46 | 5.61 | 6.84 | 5.99 | 7.35 | 3.5 | 2.69 | 1.46 | 0.808 | 1.59 | 0.746 | 0.482 | 1.17 | 1.42 | 1.08
7 | TCTTGTAGATCAACAGGAGGTTAAGATAGATCGA | 0.606 | 1.82 | 0.251 | 0.87 | -0.281 | 1.34 | 0.413 | 1.07 | 2.4 | 1.53 | 1.53 | 1.03 | 0.933 | 1.02 | 0.31 | 0.729 | -0.114 | 1.05 | 0.362 | 0.506
8 | GCTACTAGGTCAACTGATGGTCAGCTAAAGCTCG | 4.07 | 3.11 | 0.488 | 2.22 | 0.314 | 4.47 | 7.27 | 6.19 | 3.31 | 5.71 | 8 | 8.03 | 2.65 | 2.15 | 2.57 | 1.75 | -0.307 | 3.07 | 0.12 | 4.25
9 | GCTATTATTTGAAAGGGCAACCGAATGATTCTCG | 0.306 | 0.97 | 1.37 | 0.925 | 0.441 | 1.08 | 0.626 | 1.41 | 0.637 | 0.844 | 0.681 | 0.479 | 0.791 | 0.619 | 1.8 | 0.697 | 1.02 | 1.07 | 2.43 | 2.09
10 | TAGCCTTGGTCATTCAGGGGCCAGTATAGAAAGC | -0.269 | -0.328 | -0.573 | 0.134 | -0.26 | 0.0582 | -0.0299 | -0.0721 | -0.509 | -0.279 | -0.687 | 0.278 | -0.367 | -0.339 | -0.308 | 0.0515 | -0.437 | 0.596 | -0.818 | 1.44
11 | CCTACTGGGCCATCAGGTCGTTGATATCAACGTT | -0.00658 | -0.372 | -0.231 | -0.0218 | -0.541 | 0.992 | 1.22 | 2.22 | 0.274 | 1.41 | 4.23 | 4.12 | -0.38 | -0.752 | 0.382 | 0.0795 | -0.323 | 0.272 | -0.616 | 0.569
12 | GCAGACAGGTGAAACGCAGGTAACTGAGGGTGGC | -0.0768 | -0.241 | -0.455 | -0.345 | -0.944 | 0.632 | 0.492 | -0.236 | -0.698 | -0.467 | 0.757 | 0.578 | 0.338 | -0.375 | -0.52 | -0.257 | -0.434 | 0.257 | -0.289 | 0.65
13 | TCATATAGGCAATACAGGTGAAAGTCGGCATCTA | 1.06 | 0.731 | 0.422 | 0.906 | -0.3 | 1.3 | 0.823 | 1.91 | 3.62 | 2.85 | 2.91 | 1.7 | 0.893 | 0.339 | 0.723 | 0.419 | 0.292 | 0.707 | 0.869 | 0.192
14 | TCTTGTAAATCAAGCAGGTTAAGAAAGCCTGAGT | 0.618 | 0.47 | -0.237 | 0.526 | -0.289 | 0.845 | -0.51 | 1.34 | 2.8 | 2.01 | 1.54 | -0.000502 | -0.116 | 0.31 | -0.337 | 0.678 | 0.119 | 0.64 | 0.0275 | 0.495
